Assay results from PubChem BioAssay (EPA / NIEHS).
The source made the active and inactive calls. The calls were made as follows: active = hit-call score of the fitted dose curve at least 0.9, where 1 is the maximum; inactive = score below 0.9.

assay: CCTE_Shafer_MEA_acute_interburst_interval_mean: CCTE's Neural Acute Assay for Mean Interburst Interval, Shafer Lab (AID 2284016);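 also: percent change of mean interburst interval versus each well's own pre-dose baseline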
Description: CCTE_Shafer_MEA_acute assay is conducted using Axion Biosystems 48 well microelectrode array (MEA) plates and Maestro recording system. Each well of the MEA plate contains a grid of 16 microelectrodes embedded in the culture surface. Electrically active cells, such as neurons, can be cultured over the electrodes, and electrical activity in these cells can be recorded extracellularly. The spontaneous firing of neurons is captured from each electrode on a microsecond timescale providing both temporally and spatially precise data. […] The CCTE_Shafer_MEA_acute assay uses primary cultures of rat cortical neurons. As these cultures mature over time, neural networks develop functional activity and form cohesive networks in which electrical activity can be highly coordinated. Baseline 40-minute recordings are made on days post-plating 13 or 15, followed by a secondary 40-minute recording after chemical exposure.CCTE_Shafer_MEA_acute_interburst_interval_mean is a component of the CCTE_Shafer_MEA_acute assay. It measures the average time between the start of consecutive single-electrode bursts (temporally-clustered groups of action potential firing) during a recording in a microelectrode array (MEA) using Axion Biosystems Maestro 768 channel amplifier with the AxIS adaptive spike detector. The recordings before and after chemical treatment are used to calculate a percent change in the mean inter-burst interval in each well.Data from the assay component CCTE_Shafer_MEA_acute_interburst_interval_mean was analyzed into 1 assay endpoint. This assay endpoint, CCTE_Shafer_MEA_acute_interburst_interval_mean, was analyzed in the negative analysis fitting direction relative to DMSO as the negative control and baseline of activity. Using a type of functional reporter, gain or loss-of-signal activity can be used to understand electrical activity.
Spontaneous activity in the cortical cultures was recorded using an Axion Biosystems Maestro 768 channel amplifier and Axion Integrated Studios (AxIS) v1.8 (or later) software. The amplifier recorded from all channels simultaneously (gain = 1200 x; sampling rate = 12.5 kHz/channel): raw signals were filtered with a Butterworth band-pass filter (300-5000 Hz), which filters out slower local field potentials leaving only fast potentials, i.e., "spikes", arising from extracellular currents associated with action potentials (Pine 2006; Wheeler and Nam 2011). On-line spike detection of filtered signals was conducted with the AxIS adaptive spike detector, using a threshold of 8x the root mean squared (rms) noise on each channel. Any electrodes with rms noise levels greater than 5 uV were grounded (e.g., no data were recorded). Once grounded, an electrode was grounded for the duration of the experiment. All recordings were conducted at 37 C. Wells were deemed usable if on the day of the exposure >/= 10 electrodes were active (defined as >/= 5 spikes/min). On DIV 13 or 15, a minimum of three wells from one cortical culture preparation were treated with each compound (0.03-40 uM). Prior to recording baseline activity, each mwMEA plate was placed in the Maestro at 37 C and allowed to sit for 20 min while firing rates stabilized. Baseline activity (40 min) was recorded before the addition of each compound. An additional 40 min of spontaneous activity was recorded in the presence of each compound. Changes in network parameters relative to baseline were assessed following compound treatment.

SMILES	outcome	AC50
O=C(c1ccccc1)C1CCCCC1	inactive	
OB(O)O	inactive	
O=C(O)c1ccccc1	inactive	
O=C(Nc1ccc([N+](=O)[O-])cc1Cl)c1cc(Cl)ccc1O		0.183 µM (active)
CCCCC(CC)CN1C(=O)C2C3C=CC(C3)C2C1=O (centres undefined)	inactive	
O=C(c1ccc(O)cc1O)c1ccc(O)cc1O	inactive	
Oc1ccc(C(c2ccc(O)cc2)C(Cl)(Cl)Cl)cc1		7.4 µM (active)
CSC(=O)c1cccc2nnsc12	inactive	
C=CCOC(Cn1ccnc1)c1ccc(Cl)cc1Cl (centres undefined)	inactive	
CC(C)CCCCCCc1ccc(O)cc1		7.29 µM (active)
CCNc1nc(N)nc(Cl)n1	inactive	
CCCN(CCC)c1c([N+](=O)[O-])cc(C(F)(F)F)c(N)c1[N+](=O)[O-]	inactive	
CC1(C)C(C=C(Cl)Cl)C1C(=O)OCc1cccc(Oc2ccccc2)c1 (centres undefined)	inactive	
COC(=O)c1ccccc1C(=O)O	inactive	
CC(C)(c1ccc(O)cc1)c1ccc(O)cc1	inactive	
N#CSCSc1nc2ccccc2s1	inactive	
C#CCOC(=O)[C@@H](C)Oc1ccc(Oc2ncc(Cl)cc2F)cc1	inactive	
Cc1nn(C)c(Oc2ccccc2)c1C=NOCc1ccc(C(=O)OC(C)(C)C)cc1		0.003 µM (active)
CC(C)(C)[C@@H](O)[C@@H](Cc1ccc(Cl)cc1)n1cncn1	inactive	
